AMPAR-TARP mod: GluA2-stargazin AMPA receptor complex modulation; O88602+P19491; HEK293 GluA2+stargazin, membrane potential dye (FDSS), glutamate EC50; hits were called plate by plate, in both directions; calls only at 30 µM; 40,000 compounds, 3.5% hits;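 active means any of four per-well response measures lying three or more SD from its plate-wide compound average, in either direction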
GIRK2 activator: Activates human GIRK2-containing potassium channels. activation (% efficacy), % for hits at 37.5 µM. P48051. 34,000 tested, under 10 active. HEK293 GIRK2/NPY4 cells, thallium flux fluorescence;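 active means primary screen hit, no activity in plain HEK293 cells, and in GIRK2-only cells above 5% efficacy rising with concentration; inactive means the rest, including fluorescent compounds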;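 further: efficacy is normalized control-subtracted fluorescence 15 s after thallium addition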
Target sequence (P48051 whole entry, looked up): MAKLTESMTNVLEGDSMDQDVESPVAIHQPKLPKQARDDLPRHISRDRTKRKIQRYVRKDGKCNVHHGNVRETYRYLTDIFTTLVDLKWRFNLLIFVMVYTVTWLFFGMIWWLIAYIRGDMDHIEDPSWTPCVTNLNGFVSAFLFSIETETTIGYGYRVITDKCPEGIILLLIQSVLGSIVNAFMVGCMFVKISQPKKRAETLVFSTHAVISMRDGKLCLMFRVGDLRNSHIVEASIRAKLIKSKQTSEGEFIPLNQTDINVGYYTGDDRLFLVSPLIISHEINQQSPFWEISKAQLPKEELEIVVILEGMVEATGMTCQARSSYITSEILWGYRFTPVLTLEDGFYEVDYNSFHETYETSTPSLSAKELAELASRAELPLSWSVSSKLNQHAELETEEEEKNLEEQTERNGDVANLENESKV
An asterisk follows results filed as active; ! = not confirmed by another sample. This excerpt belongs to a sample that is enriched for hits.

`CCc1ccc(S(=O)(=O)NCC2CCN(C(C)C)CC2)cc1` gave AMPAR-TARP mod inactive.
O=C1CCc2cc(NS(=O)(=O)c3ccc(Cl)s3)ccc2N1 was read as AMPAR-TARP mod inactive.
Cn1nc(-c2cccc(NC(=O)Nc3ccccc3)c2)ccc1=O was read as AMPAR-TARP mod inactive and GIRK2 activator inactive.
`O=C(CCCn1nc(-c2ccc(Cl)cc2)ccc1=O)Nc1ccc2c(c1)OCCO2` gave AMPAR-TARP mod active and GIRK2 activator inactive.
For O=S(=O)(c1cccc(C(F)(F)F)c1)N(Cc1ccsc1)Cc1ccccn1 the results were GIRK2 activator inactive.
For CS(=O)(=O)N1CCN(C(=O)C2(c3cc(-c4cccs4)on3)CC2)CC1 the results were GIRK2 activator inactive.
For COC(=O)c1c(NC(=O)c2ccno2)sc2c1CCN(Cc1ccccc1)C2 the results were GIRK2 activator inactive.
For COC(=O)c1ccccc1NC(=O)CC1Nc2cccc3cccc(c23)NC1=O (centres undefined) the results were AMPAR-TARP mod inactive.
Screening Cc1ccccc1-c1ccc(N2CCN(C(=O)Cc3cccs3)CC2)nn1 returned AMPAR-TARP mod inactive and GIRK2 activator inactive.
Screening CCCN1C(=O)/C(=C/c2ccc(N3CCCC3)cc2)NC1=S returned AMPAR-TARP mod active.
Screening COc1ccc(Nc2nc(N3CCOCC3)nc3[nH]ncc23)cc1 returned GIRK2 activator inactive.
CCOc1ccccc1C(=O)Nc1ccc(N2CCCC2=O)c(C)c1 was read as AMPAR-TARP mod inactive.
Screening O=C(N=C1SC2CS(=O)(=O)CC2N1c1ccccc1)c1ccc(Br)cc1 (centres undefined) returned AMPAR-TARP mod inactive and GIRK2 activator inactive.
O=C(c1ccc2c(c1)OCCO2)N(CCCn1ccnc1)c1nc2c(F)cccc2s1 was read as AMPAR-TARP mod inactive and GIRK2 activator inactive.
`COc1ccc(-c2ccc(OCCNS(=O)(=O)c3cc(C)c(OC)cc3C)nn2)cc1` gave AMPAR-TARP mod inactive and GIRK2 activator inactive.
Screening O=S(=O)(NCCOc1ccc(-c2ccc(F)cc2)nn1)c1ccc(Cl)cc1 returned AMPAR-TARP mod inactive and GIRK2 activator inactive.
Screening COc1cc(/C=C2\SC(=S)N(c3ccccc3Br)C2=O)ccc1O returned AMPAR-TARP mod active.
For COc1cc(C(=O)Nc2ccc3c(c2)N(C(=O)c2ccco2)CC3)cc(OC)c1OC the results were AMPAR-TARP mod inactive and GIRK2 activator inactive.
`Cc1cccc(-c2ccc(/C=C3\C(=O)SC(=S)N3CCCC(=O)O)o2)c1` gave AMPAR-TARP mod active and GIRK2 activator inactive.
For CCCNC(=O)c1ccc(Cn2c(SCC(=O)NC(C)C)nc3ccccc3c2=O)cc1 the results were AMPAR-TARP mod inactive and GIRK2 activator inactive.
`Cc1n[nH]c(C)c1S(=O)(=O)N1CCN(c2ccc3nnc(C4CC4)n3n2)CC1` gave AMPAR-TARP mod active and GIRK2 activator inactive.
Cc1c(C)n2c3c(=O)n(Cc4cccc(Cl)c4)c(=O)n(C)c3nc2n1CCN(C)C was read as AMPAR-TARP mod active and GIRK2 activator inactive.
CN(C)C(CNC(=O)C(=O)Nc1ccccc1C#N)c1cccc2ccccc12 (centres undefined) was read as GIRK2 activator inactive.
For O=C(Nc1ccc(Nc2ccccc2)cc1)c1ccoc1 the results were AMPAR-TARP mod active and GIRK2 activator inactive.
COC(=O)N1CCC(CNC(=O)C(=O)Nc2ccc(OC(F)(F)F)cc2)CC1 was read as AMPAR-TARP mod inactive and GIRK2 activator inactive.
`COCCn1c(SCc2ccccc2)nnc1-c1cn(C)nc1OC` gave AMPAR-TARP mod inactive and GIRK2 activator inactive.
Screening Cc1nnc(SCCn2c(N3CCOCC3)nc3c2c(=O)n(C)c(=O)n3C)s1 returned AMPAR-TARP mod active.
Screening COc1ccc(Cl)cc1C(=O)Nc1cc(C(=O)N2CCC(C)CC2)cn(C)c1=O returned AMPAR-TARP mod inactive.
Screening O=C(C1CCCC1)N1CCN(c2ccc(-c3ccc(Cl)cc3)nn2)CC1 returned AMPAR-TARP mod active and GIRK2 activator inactive.
For Cn1c(=O)c(C(=O)Nc2ccc(S(N)(=O)=O)cc2)cc2cccnc21 the results were AMPAR-TARP mod active and GIRK2 activator inactive.
Screening CN(C)C(CNS(=O)(=O)c1cc(Cl)ccc1Cl)c1cccn1C (centres undefined) returned AMPAR-TARP mod active and GIRK2 activator inactive.
Screening COc1ccc(CNC(=O)C(=O)Nc2ccc3c(c2)N(C(=O)C(C)C)CCC3)cc1 returned AMPAR-TARP mod inactive and GIRK2 activator inactive.
For CC(C)c1ccc(NC(=O)c2sccc2N(C)S(=O)(=O)c2ccccc2)cc1 the results were AMPAR-TARP mod active! and GIRK2 activator inactive.
